Measurements as given in PubChem BioAssay (NCATS).
Inconclusive results are not listed. Values without a mark were called inactive. The source made the active and inactive calls. The call rests on the fitted dose curve; in most records, active means well fitted curve in the direction sought with a large enough effect; inconclusive means small, poorly fitted or top-dose-only effect, or another doubt; inactive means no such curve, though single readings can be large; an effect the other way counts as inactive or inconclusive.

Assay: qHTS for Inhibitors of Plasmodium falciparum (7G8) proliferation (AID 504316); further: nearly all actives have a fitted effect of over 65% in size; further: potency means the concentration at half of the fitted maximal effect;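 on activity change, negative = inhibition: 0% = DMSO vehicle and -100% = 0.29 µM artemisinin full kill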
Conditions: P. falciparum 7G8 in erythrocytes, SYBR Green DNA, 72 h; series mostly up to 6.7 µM; activity change, negative = inhibition: at the top concentration
How it was run: (§1)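 Erythrocytes infected with P. falciparum line (0.3% parasitemia, 2.5% hematocrit final) incubated with compounds 72 h at 37 °C, 5% CO2; SYBR Green lysis buffer added, fluorescence read next day. Normalized to 0.29 uM artemisinin and DMSO.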
In the case of `C=C(C)C(=O)c1ccc2c(c1)OCO2`, the “activity change, negative = inhibition” value is reported as 6.07%.
In the case of `CCCCC1=CC2=CC(=O)C(C)(OC(=O)CC)C(=O)C2=CN1CCc1ccc(Br)cc1` (stereo not given), the “activity change, negative = inhibition” value is reported as -11%.
In the case of `CC#CCN1c2ccccc2[C@]23C[C@@H](C(=O)OC)N(C(=O)c4cc(C)oc4C)C2=NC(C(=O)OC)=C(C(=O)OC)[C@H]13`, the Potency is reported as 1.51 µM (active).

Assay: qHTS for Inhibitors of Plasmodium falciparum (HB3) proliferation (AID 504318);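 further: 0% = DMSO vehicle and -100% = artemisinin control; nearly all actives have a fitted effect of over 60% in size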
Conditions: P. falciparum HB3 in erythrocytes, SYBR Green DNA, 72 h; series mostly up to 7.21 µM; activity change, negative = inhibition: at the top concentration
How it was run: as §1
With `COC(=O)C1=C(C(=O)OC)[C@@H]2N(C)c3ccc(OC)cc3[C@@]23C[C@@H](C(=O)OC)N(S(=O)(=O)c2ccc(OC)cc2)C3=N1` the “activity change, negative = inhibition” value was -9.81%.
With `C=CCN1c2ccccc2[C@]23C[C@@H](C(=O)OC)N(C(C)=O)C2=NC(C(=O)OC)=C(C(=O)OC)[C@H]13` the “activity change, negative = inhibition” value was 7.58%.
For `COC(=O)CCCC1=CC2=CC(=O)C(C)(OC(=O)CCc3ccccc3)C(=O)C2=CO1` (stereo not given), the “activity change, negative = inhibition” value was -8.71%.
With `CC1(OC(=O)C2CCCC2)C(=O)C=C2C=C(c3ccsc3)N(c3ccc(CO)cc3)C=C2C1=O` (stereo not given) the “activity change, negative = inhibition” value was -3.39%.
With `CC#CCN1c2ccccc2[C@]23C[C@@H](C(=O)OC)N(C(=O)OCC)C2=NC(C(=O)OC)=C(C(=O)OC)[C@H]13` the “activity change, negative = inhibition” value was -5.85%.
For `C=CCN1c2ccccc2[C@]23C[C@@H](C(=O)OC)N(S(=O)(=O)CCCC)C2=NC(C(=O)OC)=C(C(=O)OC)[C@H]13`, the “activity change, negative = inhibition” value was -7.29%.
For `C=CCN1c2ccccc2[C@]23C[C@@H](C(=O)OC)N(S(=O)(=O)c4c(C)noc4C)C2=NC(C(=O)OC)=C(C(=O)OC)[C@H]13`, the “activity change, negative = inhibition” value was -1.28%.
In the case of `C[C@H]1Cc2c(-c3ccccc3)nc3c(c2CO1)CN(C(=O)c1cc(I)ccc1F)CC3`, the “activity change, negative = inhibition” value is reported as -8.2%.
In the case of `CCN1C(=O)N[C@@H](c2cccc(C(F)(F)F)c2)C(C(=O)OC)=C1C`, the “activity change, negative = inhibition” value is reported as 4.29%.
For `CCCCc1nc2c(c3c1C[C@H](C)OC3)CN(C(=O)NCCCC(=O)OCC)CC2`, the “activity change, negative = inhibition” value was -4.83%.

Assay: qHTS for Inhibitors of Plasmodium falciparum (CP250) proliferation (AID 504320);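 further: plate controls were DMSO vehicle for no effect and 0.29 µM artemisinin control for full effect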
Conditions: P. falciparum CP250 in erythrocytes, SYBR Green DNA, 72 h; series mostly up to 6.7 µM; activity change, negative = inhibition: at the top concentration
How it was run: as §1
For `COC(=O)C1=C(C(=O)OC)[C@@H]2N(C)c3ccc(OC)cc3[C@@]23C[C@@H](C(=O)OC)N(S(=O)(=O)c2ccc(OC)cc2)C3=N1`, the “activity change, negative = inhibition” value was 3.47%.
With `CCCCC1=CC2=CC(=O)C(C)(OC(=O)CC)C(=O)C2=CN1Cc1ccccc1` (stereo not given) the “activity change, negative = inhibition” value was 5.11%.
For `C=CCN1c2ccccc2[C@]23C[C@@H](C(=O)OC)N(C(=O)c4cc(C)oc4C)C2=NC(C(=O)OC)=C(C(=O)OC)[C@H]13`, the “activity change, negative = inhibition” value was 1.94%.
In the case of `COC(=O)CCC(=O)OC1(C)C(=O)C=C2C=C(C3CC3)N(c3ccc(OC)cc3)C=C2C1=O` (stereo not given), the “activity change, negative = inhibition” value is reported as -22.3%.
In the case of `COc1cccc([C@@H]2Oc3ccc(Br)cc3C(=O)[C@@H]2OC(=O)Nc2ccc(OC(F)F)cc2)c1`, the “activity change, negative = inhibition” value is reported as 7.34%.
With `CCN1C(=O)N[C@H](c2ccc(Br)cc2)C(C(=O)OC)=C1C` the “activity change, negative = inhibition” value was 1.4%.
With `CCCCc1nc2c(c3c1C[C@H](C)OC3)CN(C(=O)c1cc(I)ccc1F)CC2` the Potency was “inactive”.
For `C[C@H]1Cc2c(COc3ccccc3)nc3c(c2CO1)CN(C(=O)Cc1cccs1)CC3`, the “activity change, negative = inhibition” value was -3.35%.
For `C=CCN1c2ccccc2[C@]23C[C@@H](C(=O)OC)N(C(C)=O)C2=NC(C(=O)OC)=C(C(=O)OC)[C@H]13`, the “activity change, negative = inhibition” value was -0.926%.
With `COC(=O)CCCC1=CC2=CC(=O)C(C)(OC(=O)CCc3ccccc3)C(=O)C2=CO1` (stereo not given) the “activity change, negative = inhibition” value was 3.7%.
In the case of `C=CCNC(=O)N1CCc2nc(COc3ccccc3)c3c(c2C1)CO[C@@H](C)C3`, the “activity change, negative = inhibition” value is reported as -1.95%.
With `CCCCS(=O)(=O)N1C2=NC(C(=O)OC)=C(C(=O)OC)[C@@H]3Nc4ccccc4[C@]23C[C@H]1C(=O)OC` the “activity change, negative = inhibition” value was 5.58%.
In the case of `CC1(OC(=O)C2CCCC2)C(=O)C=C2C=C(c3ccsc3)N(c3ccc(CO)cc3)C=C2C1=O` (stereo not given), the “activity change, negative = inhibition” value is reported as 1.54%.
In the case of `COC/C=C/C1=CC2=CC(=O)C(C)(OC(=O)c3cnc4ccccc4n3)C(=O)C2=CN1c1ccc(OC)cc1` (stereo not given), the “activity change, negative = inhibition” value is reported as -18.9%.
In the case of `CC#CCN1c2ccccc2[C@]23C[C@@H](C(=O)OC)N(C(=O)OCC)C2=NC(C(=O)OC)=C(C(=O)OC)[C@H]13`, the “activity change, negative = inhibition” value is reported as -2.45%.
In the case of `CCCC[C@]12Cc3cc(OC)c(OC)cc3[C@H](O1)C1=C(O2)C(=O)c2ccccc2C1=O`, the “activity change, negative = inhibition” value is reported as -12.6%.
With `CCN(CC)CCCN1C=C2C(=O)C(C)(OC(=O)CCC(=O)OC)C(=O)C(Br)=C2C=C1c1ccc(OC)cc1` (stereo not given) the “activity change, negative = inhibition” value was -1.42%.
In the case of `O=C(C=Cc1ccc2c(c1)OCO2)c1ccccc1`, the “activity change, negative = inhibition” value is reported as 1.87%.
With `C=CCN1c2ccccc2[C@]23C[C@@H](C(=O)OC)N(S(=O)(=O)c4ccc(C#N)cc4)C2=NC(C(=O)OC)=C(C(=O)OC)[C@H]13` the “activity change, negative = inhibition” value was 4.12%.
With `C=CCN1c2ccccc2[C@]23C[C@@H](C(=O)OC)N(S(=O)(=O)CCCC)C2=NC(C(=O)OC)=C(C(=O)OC)[C@H]13` the “activity change, negative = inhibition” value was 1.87%.
For `COC(=O)CCC(=O)OC1(C)C(=O)C2=CN(Cc3ccco3)C(c3ccc(OC)cc3)=CC2=C(Br)C1=O` (stereo not given), the “activity change, negative = inhibition” value was 6.71%.
With `C=CCN1c2ccccc2[C@]23C[C@@H](C(=O)OC)N(S(=O)(=O)c4c(C)noc4C)C2=NC(C(=O)OC)=C(C(=O)OC)[C@H]13` the “activity change, negative = inhibition” value was -1.06%.
In the case of `C[C@H]1Cc2c(-c3ccccc3)nc3c(c2CO1)CN(C(=O)c1cc(I)ccc1F)CC3`, the “activity change, negative = inhibition” value is reported as 0.61%.
In the case of `C[C@H]1Cc2c(COc3ccccc3)nc3c(c2CO1)CN(S(=O)(=O)c1ccc(C#N)cc1)CC3`, the “activity change, negative = inhibition” value is reported as 8.34%.
For `C/C=C/C1=Cc2ccccc2C(CC(=O)OC)N1C(=O)OC` (stereo not given), the “activity change, negative = inhibition” value was -3.02%.
For `CC1(OC(=O)CCc2ccccc2)C(=O)C=C2C=C(c3ccc(C#N)cc3)N(C3CCCC3)C=C2C1=O` (stereo not given), the “activity change, negative = inhibition” value was -3.6%.
For `CCN1C(=O)N[C@@H](c2cccc(C(F)(F)F)c2)C(C(=O)OC)=C1C`, the “activity change, negative = inhibition” value was -1.17%.
In the case of `COC(=O)C1=C(C(=O)OC)[C@@H]2N(C)c3ccccc3[C@@]23C[C@@H](C(=O)OC)N(S(=O)(=O)c2cccs2)C3=N1`, the “activity change, negative = inhibition” value is reported as -1.11%.
For `COC(=O)C1=C(C(=O)OC)[C@@H]2N(C)c3ccccc3[C@@]23C[C@@H](C(=O)OC)N(S(=O)(=O)c2c(C)noc2C)C3=N1`, the “activity change, negative = inhibition” value was 5.24%.
With `COC(=O)CCCC1=CC2=C(c3ccccc3)C(=O)C(C)(OC(=O)C3CCCC3)C(=O)C2=CN1CCCOC(C)C` (stereo not given) the “activity change, negative = inhibition” value was 1.24%.
In the case of `CCCCc1nc2c(c3c1C[C@H](C)OC3)CN(C(=O)NCCCC(=O)OCC)CC2`, the “activity change, negative = inhibition” value is reported as 0.599%.
In the case of `CC#CCN1c2ccccc2[C@]23CCC(=O)N(CCCOC(C)C)C2=NC(C(=O)OC)=C(C(=O)OC)[C@H]13`, the “activity change, negative = inhibition” value is reported as 1.47%.
For `CC[C@@H](C)CN1C(=O)N[C@@H](c2ccccc2)C(C(C)=O)=C1C`, the “activity change, negative = inhibition” value was 5%.
For `C=CCN1c2ccccc2[C@]23C[C@@H](C(=O)OC)N(C(=O)COCc4ccccc4)C2=NC(C(=O)OC)=C(C(=O)OC)[C@H]13`, the “activity change, negative = inhibition” value was -1.77%.
For `CCCCS(=O)(=O)N1C2=NC(C(=O)OC)=C(C(=O)OC)[C@@H]3N(C)c4ccccc4[C@]23C[C@H]1C(=O)OC`, the “activity change, negative = inhibition” value was 8.5%.
With `COC/C=C/C1=CC2=CC(=O)C(C)(OC(=O)c3cnc4ccccc4n3)C(=O)C2=CN1CCCCO` (stereo not given) the “activity change, negative = inhibition” value was 0.4%.
For `COC(=O)CCCC1=CC2=CC(=O)C(C)(OC(=O)c3cccs3)C(=O)C2=CN1Cc1ccccc1` (stereo not given), the “activity change, negative = inhibition” value was 5.75%.
